VDR inh: Inhibitors of the vitamin D receptor (VDR): qHTS; Potency, µM, without a hit: max response, negative = inhibition, hits mostly inhibitors; Vitamin D3 receptor (Homo sapiens), P11473; VDR-SRC2-3 peptide fluorescence polarization, 2 h; hit rate 0.93% among 400,000
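Compounds are added to VDR with labelled SRC2-3 coactivator peptide and held 2 h at room temperature. Inhibition of the VDR–peptide interaction is then read as a change in fluorescence polarization.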
GLS inhibitor: qHTS for Inhibitors of Glutaminase (GLS); Potency, µM (series often up to 45.5 µM), without a hit: at the highest dose activity change, negative = inhibition, most hits filed as inhibitors; Glutaminase kidney isoform, mitochondrial (Homo sapiens), O94925; hit rate 0.21% among 410,000; GLS enzymatic activity, qHTS titration
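hKGA; 45 mM KH2PO4 pH 8.2 + 0.02% Tween-20; cpd via pin tool; 1 mM Gln soln; GluOx/HRP/Amplex Red; RT 30 min; fluor. t0 & final.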
GCN5L2 inh: qHTS Assay for Inhibitors of GCN5L2; Histone acetyltransferase KAT2A (Homo sapiens), Q92830; GCN5L2 HAT assay, ThioGlo1 CoA-SH fluorescence; Potency, µM (series often up to 58.9 µM), without a hit: at the top dose activity change, negative = inhibition, most hits filed as inhibitors; hit rate 0.21% among 390,000; AID 504327, 2011
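qHTS, 1536-well. 20nM enzyme, pH 7.5 HEPES/EDTA/Tween-20 buffer; 15 min compound preinc., RT. Start: 75uM H3(1-25), 70uM AcCoA, 50uM ThioGlo1. Read Ex340/Em540 at t=0 (autofluorescence flag) and t=20 min.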
TrxR1 inh: qHTS Assay for Inhibitors of Mammalian Selenoprotein Thioredoxin Reductase 1 (TrxR1): qHTS; Potency, µM (doses to about 114 µM), without a hit: top-dose activity change, negative = inhibition, most hits filed as inhibitors; recombinant rTrxR1, NADPH fluorescence consumption, selenite substrate; hit rate 1% among 390,000; AID 588453, 2011; note: nearly all actives have a fitted effect of over 65% in size
Target sequence (O89049 whole entry, looked up): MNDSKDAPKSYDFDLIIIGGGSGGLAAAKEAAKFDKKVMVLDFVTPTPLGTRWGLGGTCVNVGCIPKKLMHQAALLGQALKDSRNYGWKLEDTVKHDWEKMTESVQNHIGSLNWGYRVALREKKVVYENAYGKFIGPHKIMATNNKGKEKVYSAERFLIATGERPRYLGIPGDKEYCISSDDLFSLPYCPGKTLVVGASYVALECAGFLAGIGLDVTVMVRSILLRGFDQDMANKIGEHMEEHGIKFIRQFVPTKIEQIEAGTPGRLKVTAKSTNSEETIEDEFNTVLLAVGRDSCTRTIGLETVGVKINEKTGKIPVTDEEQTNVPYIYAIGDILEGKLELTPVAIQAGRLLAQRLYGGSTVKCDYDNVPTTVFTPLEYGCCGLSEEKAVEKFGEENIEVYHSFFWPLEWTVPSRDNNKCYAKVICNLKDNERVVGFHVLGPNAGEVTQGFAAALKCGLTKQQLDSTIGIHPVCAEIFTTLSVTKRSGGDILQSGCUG
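Rat TrxR1 (90 nM in the dispensed reagent) was pre-reduced with 400 uM NADPH for 5 min at room temperature, then incubated with compound for 15 min. After 400 uM selenite was added, NADPH fluorescence (Ex 340/Em 450 nm) was followed for 8 min.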
Sfp PPTase inh: qHTS Assay for Inhibitors of Bacillus subtilis Sfp phosphopantetheinyl transferase (PPTase); 4'-phosphopantetheinyl transferase ffp (Bacillus subtilis), Q9F4F7; Biochemical Sfp PPTase activity, qHTS; Potency, µM, inactives show largest response in the series, negative = inhibition, most hits filed as inhibitors; hit rate 3.5% among 310,000; AID 1490, 2009;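 note: the enzyme is Sfp with the accession as filed and its product quenches rhodamine fluorescence; 0% = enzyme reaction without inhibitor and -100% = no enzyme wells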
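With Hepes-Na pH 7.6 buffer containing 10 mM MgCl2, Sfp (15 nM) modified BHQ-2-YbbR (12.5 uM) using rhodamine-CoA (5 uM). Two reads 30 minutes apart at 525/598 nm yielded each well's rate.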
TrxR1 substrate: qHTS Assay for Substrates of Mammalian Selenoprotein Thioredoxin Reductase 1 (TrxR1): qHTS. Potency, µM (highest dose often 114 µM), without a hit: at the top dose activity change, negative = substrate turnover. Thioredoxin reductase 1, cytoplasmic (Rattus norvegicus), O89049. hit rate 0.01% among 390,000. AID 588456, 2011. purified TrxR1 substrate turnover, NADPH consumption readout; note: nearly all actives have a fitted effect of over 50% in size
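Rat TrxR1, dispensed at 90 nM, was prereduced with 400 uM NADPH (final) for 5 min at ~22 deg C, then incubated with compound 15 min before 400 uM selenite. A first-read NADPH fluorescence drop versus no-compound background flagged substrates.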
* hit, by the source's call; ? = inconclusive; / = no result shown; ! = a repeat was not active; [ ] = another dose, or the depositor's remark. Hits are enriched below; roughly 3.8% of the tested compounds scored in any of these assays. Calls come from the whole dose curve; as a rule, active = well fitted curve in the direction sought with a large enough effect; inconclusive = small, poorly fitted or top-dose-only effect, or another doubt; inactive = no such curve, though single readings can be large; an effect the other way counts as inactive or inconclusive. Unless noted, % is set by controls: 0 for no effect and ±100 for the full control effect; potency is the fitted concentration of half-maximal effect.

SMILES	VDR inh	GLS inhibitor	GCN5L2 inh	TrxR1 inh	Sfp PPTase inh	TrxR1 substrate
CCN(CC)c1ccc(C(=O)c2ccccc2C(=O)O)c(O)c1	-15.4%	0.2%	-16.3%	-26.7%	9.9%	-19.9%
O=[N+]([O-])c1ccc(-n2nnnc2-c2ccccc2)cc1	22.4µM*	-8.4%	-1.5%	7.4%	15.9%	-3.7%
COC(=O)C(C(=O)OC)C(C[N+](=O)[O-])c1ccc(OC)c(OC)c1 (stereo not drawn)	-17.9%	-5.1%	-7.9%	-17.6%[57.1 µM]	17.1%	6.4%[57.1 µM]
COc1ccc(NS(=O)(=O)c2ccc(N3CCOCC3)c(NC(=O)c3ccc(F)cc3)c2)cc1	-18.8%	2.1%	-5.9%	-6.2%[57.1 µM]	-4.0%	-1.5%[57.1 µM]
O=C(CN1CCN(c2ccccc2)CC1)Nc1ccccc1C(=O)NCCc1ccccc1	/	0.7%	/	/	/	/
O=C(Nc1ccc(-c2csc(Nc3ccc(Cl)cc3)n2)cc1)c1cc([N+](=O)[O-])cc(C(F)(F)F)c1	-4.5%	-7.4%	-5.8%	11.6%	-0.9%	2.7%
CC(C)[C@H](NS(=O)(=O)c1ccc2c(c1)OCCO2)C(=O)OCC(=O)Nc1cc(Cl)ccc1Cl	79.4µM*	-3.6%	-8.8%	-2.2%	9.1%	-10.0%
COc1ccccc1CN(Cc1cc2c(C)ccc(C)c2[nH]c1=O)Cc1nnnn1Cc1ccco1	2.7%	-3.8%	-19.5%	11.7%[57.1 µM]	20µM*	5.9%[57.1 µM]
O=C(Nc1cccc(C(F)(F)F)c1)/C(=C\c1ccco1)NC(=O)c1cccs1	5.1%	9.6%	-3.8%	2.5%	-11.6%	0.8%
CN1CCN(CC(=O)c2ccccc2F)CC1	-11.5%	-14.1%	-7.1%	?	56.2µM*	9.1%[57.1 µM]
Cn1cc(S(=O)(=O)N2CCc3ccccc32)cc1C(=O)NC1CCCCC1	-15.9%	5.2%	-4.2%	18.9%[57.1 µM]	20.4%	0.7%[57.1 µM]
C/C=C\C=C/C(=O)Nc1cccc(C2=NOC3(C2)C[C@@H](C(N)=O)N(C(=O)c2ccccc2)C3)c1 (stereo partly drawn)	/	/	-1.5%	/	11.2µM*	/
Nn1c(Cc2ccc(Br)cc2)n[nH]c1=S	89.1µM*	-12.9%	-1.1%	-15.4%	35.5µM*	-2.2%
Cc1sc2nc(-c3cccnc3)[nH]c(=O)c2c1-c1ccccc1	-14.0%	-15.8%	-13.6%	-13.8%	44.7µM*	1.6%
O=C(CSc1nnc(COc2ccccc2)n1Cc1ccco1)NCc1ccco1	-13.9%	-1.6%	-13.4%	11.2µM*	-26.7%	4.9%
CCOC(=O)C1C(c2ccc([N+](=O)[O-])cc2)C2C(=O)NN=C2CC1(C)O (stereo not drawn)	-5.2%	26.3%	-7.7%	5.3%	22.3%	3.8%
CN(C)C(=O)c1ccc(Nc2nnc(-c3ccc(O)cc3)c3ccccc23)cc1	1.6%	11.2µM*	-0.1%	-15.9%	-4.7%	-14.5%
COc1cccc2ccc(/C=C/c3ccc4c(c3)OCO4)nc12	1.1%	/	/	-24.0%	/	6.8%
CCOC(=O)c1cc2occc2n1CC(=O)N1CCCc2ccccc21	-10.0%	14.9%	-3.9%	?	79.4µM*	-6.3%
Cc1ccc(C)c2c(/C=C/c3ccc(N(C)C)cc3)ccnc12	/	/	/	-13.0%	/	-3.4%
CCOc1ccc(-n2c(CCc3ccccc3)n[nH]c2=S)cc1	-11.1%	27.4%	4.9%	-17.9%[57.1 µM]	-14.2%	5.2%[57.1 µM]
Cc1nc(SCC(=O)Nc2cc(C)on2)c2c(=O)n(C)c(=O)n(C)c2n1	?	-0.4%	-1.3%	-1.0%[57.1 µM]	-22.0%	3.9%[57.1 µM]
COc1ccc(-c2nc(CS(=O)CC(=O)NC3CCCCCC3)c(C)o2)cc1 (stereo not drawn)	-13.7%	0.0%	-2.1%	?	10.4%	2.8%
Nc1nc(CN2CCCCCC2)nc(Nc2ccccc2)n1	7.4%	38.0%	-2.7%	15.8µM*	-13.0%	5.7%[57.1 µM]
O=C(CSc1ccc(-c2ccco2)nn1)c1ccc(F)cc1	?	-1.1%	-16.3%	8.91µM*	31.6µM*	-4.3%
SMILES	VDR inh	GLS inhibitor	GCN5L2 inh	TrxR1 inh	Sfp PPTase inh	TrxR1 substrate
COCCSc1nnc(NC(=O)C2CC(=O)N(c3ccc(OC)cc3)C2)s1 (stereo not drawn)	-5.8%	0.0%	-2.7%	10.2%[57.1 µM]	29.0%	-3.7%[57.1 µM]
CCOC(=O)C1=C(C)N(C[C@@H]2CC[C@@H](Cc3ccc(-c4ccccc4)cc3)O2)C(=O)NC1c1ccc(-c2ccccc2)cc1 (stereo partly drawn)	17.5%	1.4%	-4.2%	17.6%	/	2.9%
O=S(=O)(Nc1ccc(O)c2ccccc12)c1cccs1	?	11.2µM*	-3.1%	?	?	1.5%[57.1 µM]
O=C(Cn1ncc(Cl)c(Cl)c1=O)NCC1CCCCC1	4.0%	0.0%	-6.8%	35.5µM*	9.6%	-2.2%
CN(C)c1ccc(/C=C2\C(Cl)=Cc3ccccc32)cc1	/	/	/	-11.1%	/	-7.8%
CCOc1cc(N2CCOCC2)c(OCC)cc1NCC(=O)N1CCN(Cc2ccccc2)CC1	12.2%	26.4%	-11.5%	3.1%	56.2µM*	-4.3%
Oc1ccc(/C=N/NC(=S)Nc2cccnc2)c(O)c1O	50.1µM*	4.47µM*	-9.0%	?	3.55µM*	-19.5%
CCC(=O)Oc1c(Sc2ccc(C)cc2)c(C)nn1-c1ccccc1	79.4µM*	4.2%	-4.1%	31.6%	/	-3.2%
CN(C)S(=O)(=O)c1cccc(NC(=O)COC(=O)/C=C/c2ccco2)c1	?	-0.8%	-9.4%	25.1µM*	-19.0%	-2.2%
Cc1ccc(Br)cc1S(=O)(=O)N1CCN(c2ccccc2)CC1	20.5%	-0.7%	-11.0%	-12.1%	1.6%	-10.5%
CN(Cc1ccco1)c1nc(-c2ccoc2)nc2ccccc12	44.7µM*	/	-29.9%	/	?	/

Screening data: PubChem BioAssay, National Center for Advancing Translational Sciences (NCATS)
